Source: the supplement of paper PMC10338343
± gives the standard deviation.

The sequences below were run on EfPiwi piRISC loaded with piRNA #1 (26 nt) (assay: pre-steady-state target cleavage rate (min^-1); auxiliary factor: 500 nM Ephydatia muelleri Gtsf1; guide: piRNA #1 5'p-UGAGGUAGUAGGUUGUAUAGUAUCCA; MIWI and MILI are mouse PIWI proteins and EfPiwi is from a freshwater sponge; tags in brackets are library labels; higher = faster piRNA-guided slicing of the target).
Procedure, shortened: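 Cleave-'n-Seq: a transcribed, DNA-blocked target RNA library (0.1 nM) was mixed with 1 nM active affinity-purified piRISC carrying one synthetic guide, with or without 500 nM GTSF1 partner protein, in HEPES–potassium acetate buffer at 33 °C for 0–8 or 0–960 min. Uncleaved targets were sequenced and normalised to depth and to weakly complementary targets. Three trials were pooled, and k3 was capped at 0.0001 min^-1. The pre-steady-state cleavage rate came from a burst-and-steady-state fit.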

Sequence	pre-steady-state target cleavage rate
GGAGUGGAUACUAUACAACCAACUUCCUCA	0.00287 ± 0.0019
GGAGACGAUACUAUACAACCUUACUACCUCA	0.00805 ± 0.0039
GGAGUGGAUACUAUACAACCUAGUACCACA	0.0035 ± 0.0016
GGAGUGGUUACUAUACUACCUACUACCUCA	0.00596 ± 0.0023
GGAGAGGAUACUAUACAACCUUGUACCUCA	0.00294 ± 0.0029
GGAGUGGAUACUAUACAAACCUACUACCUCA	0.0643 ± 0.023
GGAGACGAUACUAUACAUACCUACUACCUCA	0.00857 ± 0.0043
GGAGAGGAUACUAUACAACCUACAACCUGA	0.00332 ± 0.0014
GGAGAGGAUACUAUACAACCACUACCUCA	0.00549 ± 0.0026
GGAGUGGAUACUAUACAACCUUACUACCUCA	0.00695 ± 0.0034
GGAGACGAUUCUAUACAACCAACUACCUCA	0.00258 ± 0.0018
GGAGAGGAUACUAUACAACUCUACUACCUCA	0.00443 ± 0.0043
GGAGACCUAUGAUAUGUACCUACUACGCUCA	< 0.0001
GGAGAGGAUACUAUACAACCUAGAACCUCA	0.00379 ± 0.0022
GGAGACGAUACUAUAGAAGCUACUACCUCA	0.00294 ± 0.0013
GGAGACCUAACUAUCCAACCUACUACCUCA	0.00727 ± 0.004
GGAGUGGAUACUAUAGAACCUUCUACCUCA	0.00334 ± 0.0018
GGAGAGGUUACUAUACAACCUAGUACCUCA	0.00366 ± 0.0015
GGAGACCUAACUAUACAACCUAGUACCACA	0.00588 ± 0.0049
GGAGAGGAUACUAUACACACCUACUACCUCA	0.00541 ± 0.0039

Sequence	pre-steady-state target cleavage rate
GGAGAGGAUACUAUACAAGCCUACUACCUCA	0.00835 ± 0.005
GGAGAGGAUACUAUACAACCUUCUACCUGA	0.00393 ± 0.0023
GGAGUCGAUACUAUACAACCAACUACCUCA	0.00517 ± 0.002
GGAGUGGAUACUAUACAACCUAGUACCUGA	0.00271 ± 0.001
GGAGACGAUACUAUACAACCUAGUACGUCA	0.00328 ± 0.0016
GGAGACCAUACUAUACAACCACUACCUCA	0.00558 ± 0.0034
GGAGACGAUACUAUACAAGCCUACUACCUCA	0.00444 ± 0.0036
GGAGAGGAAACUAUACAACCUACUUCCUCA	0.00302 ± 0.0017
GGAGACCUAACUAUACAACGUACUUCCUCA	0.00713 ± 0.0049
GGAGACCAUACUAUACAACCUAGUACGUCA	0.00483 ± 0.0024
GGAGACGAAACUAUACAACCAACUACCUCA	0.0068 ± 0.0036
GGAGACCUAACUAUACCAACCUACUACCUCA	0.00536 ± 0.0036
GGAGUGGAUACUAUACGAACCUACUACCUCA	0.00789 ± 0.0039
GGAGACGAUACUAUACAGACCUACUACCUCA	0.0101 ± 0.0034
GGAGACCUAACUAUACAACCUUCUACCUCA	0.00554 ± 0.0031
GGAGACGAUACUAUACAAUCCUACUACCUCA	0.0069 ± 0.004
GGAGACCUAUGAUAAGAACCUACUACCACA	< 0.0001
GGAGACCUAUGAUAUGUUCCUACAACGUCA	< 0.0001
GGAGUGGAUACUAUAGAUCCUACUACCUCA	0.0045 ± 0.0029
GGAGUGGAUACAAUACAACGUACUACCUCA	0.00385 ± 0.0018
